Bioassay records: PubChem, several laboratories
Hits are enriched below; roughly 4.9% of the tested compounds scored in any of these assays.
NALP3 yeast inh: NALP3 inhibition in yeast | inhibition, % at 10 µM | 0.39% of 330,000 active | Yeast reconstituted NLRP3/ASC/caspase-1, beta-gal luminescence, 24 h;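 active = inhibition of 50% or more; inactive = inhibition below 50%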;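 also: plate controls were induced DMSO wells for no effect and uninduced yeast grown without galactose for full effect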
TIM10 inh: inhibits growth of TIM10 yeast strain; 1.4% of 330,000 active; S. cerevisiae TIM10 strain growth, BacTiter-Glo luminescence, 24 h; inhibition, % at 10 µM; AID 463195;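 active = inhibition of 40% or more at the single tested concentration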;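 also: wild-type TIM10 isogenic control strain grown at permissive 25 °C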
NALP1 yeast inh: blocks the NALP1 inflammasome reconstituted in yeast; S. cerevisiae NALP1/ASC/caspase-1 growth, X-gal OD620, 72 h; inhibition, % at 10 µM; AID 2071; 0.61% of 280,000 active; in the data active = inhibition mostly above about 24%, no sharp cut-off; inactive = mostly below about 32%
tim23-1 inh: tim23-1 yeast growth inhibition; S. cerevisiae tim23-1 growth, BacTiter-Glo luminescence, 24 h; inhibition, % at 20 µM; 1.3% of 330,000 active;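 active = growth inhibition of the mutant yeast at or above 50%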;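 also: temperature-sensitive mutant grown at 25 °C; plate controls were DMSO-treated mutant yeast for no effect and medium wells lacking yeast for full effect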
SKKanGAS inh: SKKanGAS growth inhibition; S. pyogenes SKKanGAS, kanamycin growth, BacTiter-Glo, 6 h; AID 1662; 1.3% of 300,000 active; inhibition, % at 7.5 µM;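 active = mean replicate score, as percent of positive control median, at least 50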;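 also: strain carries kanamycin resistance gene driven by streptokinase promoter and grows in 40 µg/ml kanamycin; loss of luminescence reflects streptokinase promoter inhibition or plain growth inhibition; 0% = median of DMSO wells and 100% = positive control at its reference dose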
tim10-1 inh: growth inhibitors of tim10-1 mutant yeast | S. cerevisiae tim10-1 ts strain growth, BacTiter-Glo, 24 h | inhibition, % at 20 µM | 2.2% of 330,000 active | AID 463190;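 active = inhibition of at least 40%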;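 also: mutant grown at 25 °C; 0% = DMSO wells with yeast and 100% = wells holding no yeast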
tim10-1 conf: confirmation of tim10-1 mutant yeast growth inhibitors; S. cerevisiae tim10-1 ts strain growth, BacTiter-Glo, 24 h; 56% of 7,400 active; shares compounds with tim10-1 inh; inhibition, % at 20 µM; AID 463213;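 active = inhibition of yeast growth at or above a set limit in either of two repeat tests at 20 µM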;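 also: tim10-1 mutant grown at permissive 25 °C to find synthetic lethal compounds; 0% = DMSO yeast wells and 100% = medium wells without yeast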
* hit, by the source's call; . = not tested or not shown; ! = not active in a repeat.

SMILES | NALP3 yeast inh | TIM10 inh | NALP1 yeast inh | tim23-1 inh | SKKanGAS inh | tim10-1 inh | tim10-1 conf
CCOC(=O)C1CCN(c2cc3c(cc2NC(=O)c2ccccc2OCC)n(C)c(=O)n3C)CC1 | 24 | -20 | 6 | 30 | 32 | 48* | 0
Cc1c(OCC(=O)N[C@@H](Cc2c[nH]c3ccccc23)C(=O)O)ccc2c1oc(=O)c1ccccc12 | 0 | 6 | -6 | -2 | 8 | 6 | .
Cc1cccc(-n2ncc3c2CCCC3NC(=O)C2CCOCC2)c1C (stereo not given) | 17 | -1 | 2 | 17 | 1 | 3 | .
O=C(CSCc1ccccc1Cl)NNC(=S)Nc1ccccc1 | 24 | 28 | 4 | 26 | -9 | 49* | 43*
O=C(Nc1ccc(Oc2cccnc2)cc1)C1CCN(Cc2cc(Cl)ccc2O)CC1 | 22 | 7 | 21 | 13 | 0 | 49* | -4
NC(=O)C1CCN(c2nc(-c3ccccc3C(F)(F)F)cs2)CC1 | 9 | 3 | . | 13 | . | 19 | .
CSc1cccc(NC(=O)C2CCCN(c3ncnc4c3nc3n4CCCCC3)C2)c1 (stereo not given) | 16 | 9 | 17 | 38 | 12 | 48* | 4
COc1ccc(NC(=O)C2=CC(c3cccs3)=NS(=O)(=O)N2C)cc1 | 7 | 1 | -5 | 18 | -5 | 6 | .
NC(=O)c1cccc2c1-c1ccccc1/C2=N/NC(N)=S | 27 | 12 | -16 | 20 | -15 | -13 | .
C/C(=N\NC(=S)NC1CCCCC1)c1ccccc1 | 4 | -6 | 7 | 30 | 0 | 23 | .
CCOC(=O)c1[nH]c2ccc(OC)cc2c1NC(=O)C(C)N1CCC2(CC1)OCCO2 (stereo not given) | . | . | 18 | . | . | . | .
C=CCNC(=S)N/N=C(\C)c1ccc(OC)cc1 | 1 | 20 | 12 | 7 | -4 | 41* | 14
CN1CCN(c2nc(-c3cccnc3)nc3ccccc23)CC1 | 16 | -1 | 33 | 10 | -2 | 9 | .
Cc1cc(C)cc(NC(=O)c2sc3nc4n(c(=O)c3c2C)CCC4)c1 | 19 | 6 | 13 | 25 | 19 | 43* | 5
O=C(Cc1cnn(-c2ccccc2)c1)c1ccc(O)c(O)c1O | 13 | 11 | -2 | 29 | 1 | 29 | .
CCCC(=O)NC(=S)Nc1ccc(Cl)cn1 | 20 | 39 | 12 | 47 | -1 | 45* | 32*
O=C(Nc1ccc(N2CCN(C(=O)c3ccccc3F)CC2)cc1)c1cncc(Br)c1 | 29 | 13 | 10 | 35 | 2 | 46* | 31*
COc1cc(/C=N/NC(=O)c2cc(-c3ccccc3)nc3ccccc23)ccc1O | 3 | 12 | 7 | 23 | 3 | 41* | 31
COc1ccc2c(C)cc(SCC(=O)Nc3ccc(Cl)cn3)nc2c1 | . | . | 2 | . | -7 | . | .
Cc1cccc(C(=O)NCC(=O)N2CCC2)c1 | 8 | 1 | . | -3 | . | 6 | .
CC1(C)CC(=O)C2=C(C1)N(c1cccnc1)C(N)=C(C#N)C2c1cccs1 (stereo not given) | -5 | -1 | 12 | 22 | -1 | 40* | 33*
Cc1ccc(C(=O)Nc2cccc(S(=O)(=O)N3CCCCC3)c2)cc1[N+](=O)[O-] | 16 | 7 | . | 10 | . | 12 | .
Cc1ccc(-n2nc(C)c(C(=O)Nc3cccc(C(=O)NC4CC4)c3)n2)c(C)c1 | 16 | 15 | . | 28 | . | 44* | 18
COc1ccc(CCn2c(N)c(C(=O)NCc3ccco3)c3nc4ccccc4nc32)cc1 | 2 | 21 | 25 | 5 | 11 | 29 | .
Cc1cc(C)n(CCc2nc(-c3cc4ccccc4o3)cs2)n1 | 18 | 23 | 8 | 43 | 8 | 43* | 30
SMILES | NALP3 yeast inh | TIM10 inh | NALP1 yeast inh | tim23-1 inh | SKKanGAS inh | tim10-1 inh | tim10-1 conf
Cc1ccccc1C(=O)NC(=S)Nc1ccccc1C(=O)O | 10 | 7 | -35 | 18 | -13 | 30 | .
Cc1ccc(S(=O)(=O)/N=C2/C=C(C3C(=O)CC(C)(C)CC3=O)C(=O)c3ccccc32)cc1 | 1 | 17 | 3 | 27 | 28 | 41* | 29
O=C(CCCOc1ccc(Cl)cc1Cl)n1nnc2ccccc21 | 19 | 25 | -25 | 46 | -1 | 54* | 39*
S=c1[nH]nc(COc2ccc(Cl)cc2)n1Cc1ccccc1 | 15 | 26 | 0 | 3 | 2 | 14 | .
Oc1c(Cl)cc(Cl)cc1CNc1ccc(Br)cn1 | -9 | 17 | -13 | 34 | 20 | 55* | 63*
Cc1cc(C)c(C(=O)COC(=O)c2nn(C)c(=O)c3ccccc23)cc1C | 20 | 15 | . | 20 | . | 9 | .
CCCCC1C2=C(CC(C)(C)CC2=O)OC2=C1C(=O)CC(C)(C)C2 | 18 | 19 | 28 | 48 | -1 | 44* | 38*
Cc1ccc(F)c([C@H]2C3C=CCC(c4ccccc4)C3C(=O)N2Cc2ccccc2)c1 (stereo not given in full) | 7 | 4 | 8 | 6 | 50* | 44* | 31*
COC(=O)c1ccc(Sc2nnnn2-c2ccccc2)c([N+](=O)[O-])c1 | 0 | 25 | 10 | 42 | 0 | 50* | 35*
Cn1c(N)c(C(C[N+](=O)[O-])c2ccccc2Cl)c(=O)n(C)c1=O (stereo not given) | 37 | 26 | . | 34 | -15 | 14 | .
CC(=O)Nc1ccc(NC(=O)c2ccnn2C)cc1 | 6 | 17 | . | 2 | -1 | 5 | .
CCOC(=O)N1CCN(S(=O)(=O)c2ccc(C(=O)N(CCCN(C)C)c3nc4ccc(CC)cc4s3)cc2)CC1 | 19 | 22 | 31 | 18 | 9 | 43* | 16
CCCN=C1N(CC)C[C@@H]2[C@@H]3C(=O)N(C)C(=O)[C@@H]3[C@](C)(C(=O)OC)N12 | . | 8 | . | 33 | . | 2 | .
COc1ncccc1C(=O)NC1CCCc2c1cnn2-c1ccc(C)c(C)c1 (stereo not given) | -53 | 28 | 12 | 34 | 8 | 52* | 15
COc1ccc(C2c3ccc4ccccc4c3Oc3ncn(CCCN(C)C)c(=N)c32)cc1 (stereo not given) | 9 | 4 | 10 | -4 | 4 | 18 | .
CCCCCCc1cc2cc(C(N)=O)c(=N)oc2cc1O | -19 | 15 | 4 | 13 | 19 | 42* | 18
O=[N+]([O-])c1ccccc1S(=O)(=O)c1ccccc1[N+](=O)[O-] | 4 | 23 | 14 | 13 | -2 | 13 | .
CC(C)(C#N)NC(=O)c1ccco1 | 9 | 6 | 13 | 8 | -2 | 7 | .
COc1ccc(C2=NN(C(C)=O)CC2c2cccc([N+](=O)[O-])c2)cc1 (stereo not given) | 10 | 4 | 7 | 34 | -8 | 43* | -11
CC1=CC2=C(OC1N(C)C)c1cccc3cccc(c13)C2=O (stereo not given) | -30 | 37 | -29 | 14 | -3 | 47* | 55*
